Nrf2 inh: blocks Nrf2 signaling; actives 2.1% (n = 360,000); AID 504444; Potency, µM (doses to about 46 µM), for inactives: top-dose activity change, negative = inhibition, actives largely listed as inhibitors; A549 ARE-Fluc reporter, luciferase luminescence, 18-24 h; note: % is set by controls: 0 for no effect and ±100 for the full control effect; nearly all actives have a fitted effect of over 60% in size
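Two sequential reads on A549 ARE_Fluc cells exposed to compound for 18-24 h: a CellTiter-Fluor fluorescence read for viability, then a luciferase luminescence read for Nrf2/ARE activity.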
HepG2 tox: HepG2 cytotoxicity, counter-screen for TGF-b inhibitors. HepG2 CAGA-GFP viability, ATP luminescence, 18 h. Potency, µM (highest dose often 46.1 µM), without a hit: at the top dose activity change, negative = cytotoxicity, usual class: cytotoxic. actives 0.76% (n = 410,000). AID 588856
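HepG2 CAGA-GFP cells (1000/well, DMEM with 1% FBS) received compound, then TGF-beta at 500 pg/mL final, and were incubated 18 hours at 37 degrees C. Viability was read by CellTiter-Glo luminescence. Media-only wells were set as complete cell-killing and DMSO as no toxicity.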
Nrf2 ARE act: activators of Nrf2 (ARE) signaling. AREc32 ARE-luciferase reporter (MCF7-derived line), luminescence, 24 h. AID 624171. actives 0.31% (n = 410,000). Potency, µM (top dose mostly 46.1 µM), for inactives: top-dose activation, usual class: activators; note: % of control where 0% means no effect; nearly all actives have a fitted effect of over 65% in size
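ARE activation measured as luciferase luminescence (Steady-Glo, 30 min RT) in AREc32_Fluc cells after 24 hr compound exposure at 37 deg C, 5% CO2; cells seeded overnight at 1000/well in OPTI-MEM, 5% FBS.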
TGFb SMAD3 inh: TGF-b pathway inhibition; HepG2 CAGA-GFP TGF-b/SMAD3 reporter, GFP fluorescence, 18 h; TGF-beta stimulated, 500 pg/mL final; Potency, µM (titrated, usually from 46.1 µM), without a hit: top-dose activity, negative = inhibition, most hits filed as inhibitors; actives 1.2% (n = 410,000); note: % is set by controls: 0 for no effect and ±100 for the full control effect; nearly all actives have a fitted effect of over 65% in size
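First, reporter cells (HEPG2 CAGA-GFP) rested 2 h at 37 degrees C. Next, compounds were pinned in and TGF-beta added to 500 pg/mL final. After 18 h, GFP was imaged per cell and summed per well.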
A549 viability: A549 cytotoxicity, counter-screen for Nrf2 inhibitors | Potency, µM (top dose mostly 46 µM), for the others: at the highest dose activity change, negative = cytotoxicity, usual class: inhibitors | A549 ARE-Fluc cells, CellTiter-Fluor viability, 18-24 h | actives 0.16% (n = 390,000); note: % is set by controls: 0 for no effect and ±100 for the full control effect
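A549 ARE-Fluc cells in 5% FBS OPTI-MEM, 5000 cells/well, rested 2 h then exposed to compounds in concentration-response for 18-24 h at 37 °C. Viability by CellTiter-Fluor fluorescence (Ex 405/Em 525) after 30 min; luciferase luminescence (BugLite, 15 min, RT) read afterwards.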
* = called active by the depositor; ? = inconclusive; . = no result given; [ ] = dose if it differs, or a comment. In the library only some 3.6% were active in any assay of this set; here they are far more common. Calls come from the whole dose curve; as a rule, active = well fitted curve in the direction sought with a large enough effect; inconclusive = small, poorly fitted or top-dose-only effect, or another doubt; inactive = no such curve, though single readings can be large; an effect the other way counts as inactive or inconclusive. Potency is the fitted concentration of half-maximal effect.

SMILES	Nrf2 inh	HepG2 tox	Nrf2 ARE act	TGFb SMAD3 inh	A549 viability
O=[N+]([O-])c1cc(S(=O)(=O)Oc2ccccc2)ccc1Cl	4%	8.9µM*	-3%	?	4%
Cc1ccc(-c2cnc(C3CC3)o2)cc1S(=O)(=O)Nc1ccccc1	?	2%	4%	-27%	14%
CCOC(=O)c1csc(Nc2nc3ccc(F)cc3s2)n1	?	-41%	?	-10%	?
CCc1cccc2c(C(=O)COC(=O)c3ccc([N+](=O)[O-])s3)c[nH]c12	?	-51%	19%	?	21µM*
CCC1CCCCN1S(=O)(=O)c1ccc(NC(=O)c2ccncc2)cc1 (centres undefined)	8.2µM*	-19%	-1%	?	-15%
COc1ccc(C(=O)CCS(=O)(=O)c2ccc(C)cc2)cc1OC	-3%	16µM*	-3%	?	-5%
O=C(Nc1ccn(Cc2c(F)c(F)cc(F)c2F)n1)c1ccc(COc2ccc(Cl)cc2Cl)o1	.	-2%	-1%	?	-14%
COc1cc(C(=O)Nc2nc(C)c(Cc3ccc4c(c3)OCO4)s2)cc(OC)c1OC	15µM*	2%	4%	?	0%
Cc1nn(Cc2cccc(F)c2)c(C)c1NC(=O)c1ccc(COc2ccccc2Cl)cc1	10µM*	2%	0%	?	?
CCc1ccc2c(c1)C(=O)c1ccccc1C2=O	?	9%	7%	2%	-4%
CC1CCc2[nH]c3ccc(C(=O)N(C)CC(=O)Nc4ccc(F)cc4)cc3c2C1 (centres undefined)	-29%	11%	2%	0%	-15%
C=CCc1ccccc1OCC(O)CN1CCN(CCN2C(=O)c3cccc4cccc(c34)C2=O)CC1 (centres undefined)	1%	-99%	-2%	14µM*	-10%
CCOC(=O)c1ccc(N2C(=O)c3[nH]nc(-c4ccccc4)c3C2c2cccs2)cc1 (centres undefined)	?	-46%	-3%	7.1µM*	?
Cc1cc(C)nc(SCc2n[nH]c(=S)n2C)n1	.	2%	-2%	7%	0%
Cc1ccc(NC(=O)c2cc(-c3ccc4c(c3)OCO4)on2)cc1	9%	-8%	0%	2%	1%
COc1ccc(Cn2nnnc2CN(Cc2cc3ccc(C)cc3[nH]c2=O)C2CCCC2)cc1	21µM*	-36%	1%	?	?
O=S(=O)(c1ccccc1)[C@@]1(c2ccccc2)C[C@@H]2ON=C(c3cccc(-c4ccccc4)c3)[C@@H]2C1	-19%	2%	-1%	-8%	-6%
CC(=O)Nc1ccc(S(=O)(=O)NCc2ccc(C(=O)N3CCOCC3)cc2)cc1	-2%	-8%	0%	-9%	1%
Cc1cccc(-n2ncc3c2CCCC3NC(=O)c2ccncc2)c1C (centres undefined)	.	-3%	0%	1%	.
Cc1ccc2[nH]cc(C(c3ccccc3)c3ccc(C)s3)c2c1 (centres undefined)	?	11µM*	0%	13µM*	1%
CCS(=O)(=O)c1ncc(Cl)c(C(=O)NCc2ccccc2)n1	18µM*	-108%	-6%	.	?
COc1cc(C2CC(=O)OC3=C2C(=O)CC(C)(C)C3)cc(OC)c1OC (centres undefined)	3%	9%	-1%	18%	-13%
CN(Cc1ccccc1)c1cc2c(c3c1ccn3C)C1CCC2O1 (centres undefined)	.	2%	5%	?	.
CC(C)C[C@H]1CN([C@@H](Cc2ccccc2)CN2CCCC2CN2C(=S)NC[C@@H]2Cc2ccccc2)C(=S)N1CC1CCCCC1 (some centres undefined)	.	.	0%	.	.
CC(=O)N1c2ccc(S(=O)(=O)N3CCC(C(=O)Nc4ccc(C)cn4)CC3)cc2CC1C (centres undefined)	15µM*	-32%	0%	?	-10%
Cc1c(C(C)C)c(=O)n(-c2ccc(S(=O)(=O)NCc3ccccc3)cc2)n1C	7.3µM*	-12%	0%	-23%	-7%
